{"source": "PubChem BioAssay (Tox21)", "note": "Values joined by “and” are separate entries in the source; they are usually repeats but may differ in a detail not shown here. Equal entries are not always repeated. Inconclusive results are not listed. A call without a number means that no potency is given here. More than one record can exist for a structure, and the calls need not agree. Active and inactive are the calls of the source. Calls follow the shape of the dose curve; as a rule, active = well fitted cell-killing curve with a large enough effect in the repeat runs; inconclusive = weak or mixed curves, or effect the other way; inactive = flat fitted curve, though single readings scatter. Potency is read from the fitted curve at half-maximal effect."}
{"experiment": "qHTS RealTime-Glo MT Cell Viability Assay in HepG2 cells - 40 hour (AID 1224870); also: nearly all actives have a fitted effect of over 50% in size", "details": "RealTime-Glo luminescence; series mostly up to 76.8 µM; activity change, negative = cytotoxic: at the top concentration", "source_text": "National Center for Advancing Translational Sciences [NCATS]\nNIH Chemical Genomics Center [NCGC]\nU.S. Environmental Protection Agency [EPA]\nNational Institutes of Environmental Health Sciences [NIEHS]\nNational Toxicology Program [NTP]\nU.S. Food and Drug Administration [FDA]\nMeasure of cell viability is critical in the cell-base assay. Analysis of cell viability is necessary for the characterization of cell responses to cytotoxic drugs and environmental stress. A RealTime-Glo MT Cell Viability Assay to monitor cell viability in real time of continues cell culture during 40 hours of compound treatment was used to screen Tox21 10K library compounds in HepG2 cells. The RealTime-Glo MT Cell Viability Assay is a nonlytic, homogeneous, bioluminescent method to measure cell viability in real time using a simple, plate-based method. The assay involves adding NanoLuc luciferase and a cell-permeant prosubstrate to cells in culture. Viable cells reduce the proprietary prosubstrate to generate a substrate for NanoLuc luciferase. This substrate diffuses from cells into the surrounding culture medium, where it is rapidly used by the NanoLuc Enzyme to produce a luminescent signal. The signal correlates with the number of viable cells, making the assay well suited for cytotoxicity studies.\nTox21 Assay Protocol Summary:\nThe mixture of HepG2 cell suspension and reagents were dispensed at 600cells/6 ul/well in 1536-well tissue culture treated black solid bottom plates using a Multidrop dispenser. After the assay plates were incubated at a 37 C/5% CO2 incubator for 5 hours, 23 nL of compounds dissolved in DMSO, positive and negative controls was transferred to the assay plate by a pintool work station. The plates were incubated at 37 C for 40 hours. The luminescence intensity were measured at 0h, 8h, 16h, 24h, 32h and 40h time points using ViewLux plate reader during compound treatment."}
{"compound": "CCOC(=O)C(C#N)=C(c1ccccc1)c1ccccc1", "Potency": "inactive"}
{"compound": "CN(C)C(=N)N=C(N)N", "Potency": "inactive"}
{"compound": "Nc1ccc(Cl)cc1Cl", "Potency": "inactive"}
{"compound": "CC1=CC2C3CC(C=C3C)C2C1", "note": "(stereo not given)", "Potency": "inactive"}
{"compound": "CCC(C)OC(=O)c1ccc(O)cc1", "note": "(stereo not given)", "Potency": "inactive"}
{"compound": "c1ccc2c(c1)c1cccc3ccc4cccc2c4c31", "Potency": "inactive"}
{"compound": "O=C1c2cccc(O)c2C(=O)c2c(O)cccc21", "Potency": "inactive"}
{"compound": "O=C=Nc1ccc(Cc2ccc(N=C=O)cc2)cc1", "Potency": "inactive"}
{"compound": "Cc1ncc[nH]1", "Potency": "inactive"}
{"compound": "CN1C(C(=O)Nc2ccccn2)=C(O)c2ccccc2S1(=O)=O", "Potency": "inactive"}
{"compound": "CCCCCCCCCCCO", "Potency": "inactive"}
{"compound": "CCCCc1oc2ccccc2c1C(=O)c1cc(I)c(OCCN(CC)CC)c(I)c1", "Potency": "39.2 µM (active)"}
{"compound": "C[C@]12CCC(=O)C=C1CC[C@@H]1[C@@H]2C(=O)C[C@@]2(C)[C@H]1CC[C@]2(O)C(=O)CO", "Potency": "inactive"}
{"compound": "Nc1ncnc2nc[nH]c12", "Potency": "inactive"}
{"compound": "C[Si](C)(C)O[Si](C)(C)C", "Potency": "inactive"}
{"compound": "Cc1cccc(N(C)C(=S)Oc2ccc3ccccc3c2)c1", "Potency": "inactive"}
{"compound": "Cc1c(OCC(F)(F)F)ccnc1CS(=O)c1nc2ccccc2[nH]1", "note": "(stereo not given)", "Potency": "inactive"}
{"compound": "Cc1ccc2c(n1)Oc1ccc(C(C)C(=O)OCC(=O)N(C)C)cc1C2", "note": "(stereo not given)", "Potency": "inactive"}
{"compound": "C#C[C@]1(O)CC[C@H]2[C@@H]3CCc4cc(OC)ccc4[C@H]3CC[C@@]21C", "Potency": "inactive"}
{"compound": "Nc1ncn([C@@H]2O[C@H](CO)[C@@H](O)[C@H]2O)c(=O)n1", "Potency": "inactive"}
{"compound": "O=C(O)c1ccccc1Nc1cccc(C(F)(F)F)c1", "Potency": "inactive"}
{"compound": "COC(C)COC(C)COC(C)CO", "note": "(stereo not given)", "Potency": "inactive"}
{"compound": "Cn1cnc([N+](=O)[O-])c1Sc1ncnc2nc[nH]c12", "Potency": "inactive"}
{"compound": "CC(C)OC=O", "Potency": "inactive"}
{"compound": "CNCCCC12CCC(c3ccccc31)c1ccccc12", "Potency": "38.9 µM (active) and 26.8 µM (active)"}
{"compound": "COc1ccc(OC)c(C(O)CNC(=O)CN)c1", "note": "(stereo not given)", "Potency": "inactive"}
{"compound": "Cc1[nH]c(=O)c(C#N)cc1-c1ccncc1", "Potency": "inactive"}
{"compound": "NNc1ccc(C(=O)O)cc1", "Potency": "inactive"}
{"compound": "CC(=O)c1ccccn1", "Potency": "inactive"}
{"compound": "CCCCC/C=C/C=C/C=O", "Potency": "inactive"}
{"compound": "c1cc(N(CC2CO2)CC2CO2)ccc1OCC1CO1", "note": "(stereo not given)", "activity change, negative = cytotoxic": "3.79% (inactive)"}
{"compound": "CC(=O)Oc1ccccc1C(=O)Nc1ncc([N+](=O)[O-])s1", "activity change, negative = cytotoxic": "-18.2% (inactive)"}
{"compound": "OC[C@H]1O[C@@H]2O[C@H]3[C@H](O)[C@@H](O)[C@@H](O[C@H]4[C@H](O)[C@@H](O)[C@@H](O[C@H]5[C@H](O)[C@@H](O)[C@@H](O[C@H]6[C@H](O)[C@@H](O)[C@@H](O[C@H]7[C@H](O)[C@@H](O)[C@@H](O[C@H]8[C@H](O)[C@@H](O)[C@@H](O[C@H]1[C@H](O)[C@H]2O)O[C@@H]8CO)O[C@@H]7CO)O[C@@H]6CO)O[C@@H]5CO)O[C@@H]4CO)O[C@@H]3CO", "Potency": "inactive"}
{"compound": "Cc1cccc(C(=O)O)c1", "Potency": "inactive"}
{"compound": "CCCc1c(OCCCCc2nn[nH]n2)ccc(C(C)=O)c1O", "Potency": "inactive"}
{"compound": "O=C(c1ccc(OCCN2CCCCC2)cc1)c1c(-c2ccc(O)cc2)sc2cc(O)ccc12", "Potency": "54.9 µM (active) and inactive"}
{"compound": "CC(C)OC(=O)C(C)(C)Oc1ccc(C(=O)c2ccc(Cl)cc2)cc1", "Potency": "inactive"}
{"compound": "c1ccc2cc(Nc3ccc(Nc4ccc5ccccc5c4)cc3)ccc2c1", "Potency": "inactive"}
{"compound": "O=CCc1ccccc1", "Potency": "inactive"}
{"compound": "O=C(c1ccccc1)c1ccc(O)cc1O", "Potency": "inactive"}
